Experimental findings from PubChem BioAssay (NCATS) are described below.

The structures appear in SMILES notation. Inconclusive results are not listed. Activity calls are given as the source filed them. Unless noted, calls come from the whole dose curve; as a rule, active = well fitted curve in the direction sought with a large enough effect; inconclusive = small, poorly fitted or top-dose-only effect, or another doubt; inactive = no such curve, though single readings can be large; an effect the other way counts as inactive or inconclusive.

The target in assay [1] is Lysosomal acid glucosylceramidase (Homo sapiens) (UniProt P04062). Kind of assay: Glucocerebrosidase-p2 (AID 348; in the data active = potency below about 10 µM; note: potency is the fitted concentration of half-maximal effect). To be noted: purified GBA, blue fluorogenic substrate, 40 min. Summed up: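 Normal human glucocerebrosidase (0.2 nM) with blue fluorogenic substrate (80 uM final) in citrate/phosphate pH 5.9 with 10mM sodium taurocholate, 0.01% tween-20; 40 min RT, NaOH/glycine stop; fluorescence Ex 365/Em 440; AC50 from a titration from 0.6 nM upwards.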
Chain of Lysosomal acid glucosylceramidase (Homo sapiens) (P04062 whole entry, looked up): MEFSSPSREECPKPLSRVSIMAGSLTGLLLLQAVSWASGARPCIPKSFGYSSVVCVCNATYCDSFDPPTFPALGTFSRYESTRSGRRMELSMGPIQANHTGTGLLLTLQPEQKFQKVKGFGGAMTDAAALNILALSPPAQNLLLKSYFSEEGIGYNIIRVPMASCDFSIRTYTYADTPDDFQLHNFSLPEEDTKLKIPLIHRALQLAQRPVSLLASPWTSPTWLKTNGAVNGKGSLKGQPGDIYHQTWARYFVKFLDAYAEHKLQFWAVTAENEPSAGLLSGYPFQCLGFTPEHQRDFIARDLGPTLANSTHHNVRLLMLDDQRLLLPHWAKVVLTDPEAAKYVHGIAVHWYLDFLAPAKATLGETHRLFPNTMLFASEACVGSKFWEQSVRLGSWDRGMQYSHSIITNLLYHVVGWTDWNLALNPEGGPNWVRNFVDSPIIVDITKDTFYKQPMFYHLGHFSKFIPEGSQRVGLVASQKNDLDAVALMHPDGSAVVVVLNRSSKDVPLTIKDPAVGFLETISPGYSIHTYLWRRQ

The nature of assay [2]: AP1 Signaling Pathway (AID 357; active = well fitted curve in either direction with a large enough effect, not every such curve was filed as active; note: % is set by controls: 0 for no effect and ±100 for the full control effect). The following applies: ME-180 AP-1-bla reporter, EGF-induced, beta-lactamase ratio, 5 h; at 7.69 µM (top of the series) unless noted. Summed up:
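ME-180 cells with beta-lactamase reporter under AP-1 response element, stimulated with EC50 EGF; compounds tested in titration series, 5 h at 37 °C. CCF4 substrate added 2.5 h at room temperature; 460/530 nm emission ratio gave %activity and AC50.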

The target of assay [3] is Cytochrome P450 1A2 (Homo sapiens) (UniProt P05177). In words: p450-cyp1a2 (AID 410; calls by dose curve; note: potency is the fitted concentration of half-maximal effect). The following applies: recombinant CYP1A2, luciferin-ME demethylation, luminescence; series mostly up to 57 µM. The method, boiled down:
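Read-out is luminescence from luciferin produced by CYP1A2 demethylation of Luciferin-ME (100uM, at Km). Detection reagent stopped the 60 min NADPH-dependent reaction; signals were normalized to 57 uM furafylline.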

The nature of assay [4]: NFAT Signaling Pathway (AID 444; active = well fitted curve in either direction with a large enough effect, not every such curve was filed as active;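 note: carbachol stimulus at about its EC50 of 1 µM final; % is set by controls: 0 for no effect and ±100 for the full control effect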). The following applies: Jurkat NFAT-bla M1, carbachol, beta-lactamase ratio, 5 h; at 7.69 µM (top of the series) unless noted. The method, boiled down:
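Jurkat cells carrying an NFAT-driven β-lactamase reporter and co-transfected muscarinic M1 receptor were treated with compound plus carbachol (1 uM final, an EC50 level) for 5 h at 37 °C. CCF4 loading followed for 1 h at RT; 460/530 nm ratio gave %activity.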

Assay [5] can be described thus: Stat Signaling Pathway (AID 446; active = well fitted curve in either direction with a large enough effect, not every such curve was filed as active;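 note: ME-180 cervical cancer cells given 40 pM IL-6 alongside compound; SIE-controlled beta-lactamase reporter measured as 460/530 nm FRET emission ratio; % is set by controls: 0 for no effect and ±100 for the full control effect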). To be noted: ME-180 SIE beta-lactamase reporter, IL-6 stimulated, 5 h; at 7.69 µM (top of the series) unless noted. The method, boiled down:
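Compound effects on IL-6-induced STAT reporter activity were measured in ME-180 cells. After overnight culture, cells were co-treated with 40 pM IL-6 for 5 hrs before beta-lactamase substrate loading at room temperature.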

Assay [6] addresses Glucocorticoid receptor (Homo sapiens) (UniProt P04150). Kind of assay: GR-GFP Redistribution (AID 450;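 active = compounds whose dose series gives a full or clear partial fitted curve of increased nuclear translocation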; note: potency is the fitted concentration of half-maximal effect). To be noted: U2OS GR-GFP nuclear translocation, laser cytometry, 2 h.
Assay [7] shares this target. In words: GR-EFC Redistribution (AID 451; calls by dose curve; note: potency is the fitted concentration of half-maximal effect). The following applies: CHO-K1 GR-EFC translocation, beta-gal luminescence, 2 h. The method, boiled down:
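CHO-K1 cells stably expressing nuclear-localized β-gal enzyme acceptor and GR fused C-terminally to the enzyme donor fragment; ligand-driven nuclear translocation restores β-gal by complementation. Compounds titrated up to 46 uM final, 2 h at 37 °C; luminescence read.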

Assay [8] has as its target Mitogen-activated protein kinase 10 (Mus musculus) (UniProt Q61831). In words: JNK3 AlphaScreen Assay (AID 530; active = well fitted curve in either direction with a large enough effect, not every such curve was filed as active;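 note: kinase came from lysate of stimulated human HepG2 cells; signal reports phosphorylation of biotinylated GST-cJun 1-79 at Ser73 with 10 µM ATP; % is set by controls: 0 for no effect and ±100 for the full control effect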). The following applies: JNK3 lysate, c-Jun phosphorylation; series mostly up to 57.1 µM. Summed up:
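Biotinylated GST-cJun(1-79) served as substrate for JNK3 in HepG2 lysates stimulated with IL-1beta and TNF-alpha. ATP was 10 uM final, pH 7.6. Ser73 phosphorylation was quantified by AlphaScreen (680 nm excitation).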

The target in assay [9] is 3',5'-cyclic-AMP phosphodiesterase 4B (Homo sapiens) (UniProt Q07343). In words: qHTS Assay for Inhibitors of PDE-IV (AID 607; active = well fitted activation curve with a large enough effect in the main read-out, with a control signal flat, not every such curve was filed as active; note: % of control where 0% means no effect). To be noted: HEK293 ACTOne CNG channel cells, membrane potential fluorescence; series mostly up to 22.9 µM. The method, boiled down: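 ACTOne HEK293 cells carry a modified cAMP-gated CNG channel and express endogenous PDE4; plated 1000 cells/well, compounds up to 22.9 uM final. Membrane-potential dye fluorescence (ex 535/em 590) was read; parental cells received 10 uM forskolin + 100 uM RO 20-1724.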
Chain of 3',5'-cyclic-AMP phosphodiesterase 4B (Homo sapiens) (Q07343 whole entry, looked up): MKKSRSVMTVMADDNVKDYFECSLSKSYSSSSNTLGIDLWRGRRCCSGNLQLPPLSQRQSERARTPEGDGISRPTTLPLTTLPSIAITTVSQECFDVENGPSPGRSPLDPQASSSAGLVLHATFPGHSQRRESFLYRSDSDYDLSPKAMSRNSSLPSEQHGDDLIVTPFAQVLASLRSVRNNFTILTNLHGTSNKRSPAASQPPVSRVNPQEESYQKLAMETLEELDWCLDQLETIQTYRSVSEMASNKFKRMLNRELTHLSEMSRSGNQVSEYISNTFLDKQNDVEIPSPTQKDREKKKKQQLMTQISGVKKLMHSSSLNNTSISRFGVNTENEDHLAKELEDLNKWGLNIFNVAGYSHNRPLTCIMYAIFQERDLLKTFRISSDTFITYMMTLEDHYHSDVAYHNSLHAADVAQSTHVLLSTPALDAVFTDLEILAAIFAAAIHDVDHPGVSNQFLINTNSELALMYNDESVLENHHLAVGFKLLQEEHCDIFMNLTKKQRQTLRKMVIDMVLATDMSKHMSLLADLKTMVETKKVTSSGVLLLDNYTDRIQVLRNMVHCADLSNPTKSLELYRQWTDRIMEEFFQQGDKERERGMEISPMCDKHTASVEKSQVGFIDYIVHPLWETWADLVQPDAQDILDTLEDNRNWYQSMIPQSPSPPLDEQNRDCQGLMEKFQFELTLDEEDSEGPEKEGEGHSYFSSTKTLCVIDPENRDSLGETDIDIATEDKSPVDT
A general note: qHTS replaces the single test concentration by a dilution series.

Assay [10] deals with Cytochrome P450 3A4 (Homo sapiens) (UniProt P08684). Kind of assay: qHTS Assay for Inhibitors and Substrates of Cytochrome P450 3A4 (AID 884). Note: potency is the fitted concentration of half-maximal effect; nearly all actives have a fitted effect of over 50% in size. The following applies: recombinant CYP3A4, Luciferin-PPXE luminescence; series mostly up to 57.1 µM. Summed up: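 Luminescent readout of luciferin produced by CYP3A4 (20 nM) dealkylation of Luciferin-PPXE, 25 uM (its KM). NADPH-driven reaction ran 60 min at RT after 10 min compound preincubation; data scaled to 57 uM ketoconazole as 100% inhibition.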
Chain of Cytochrome P450 3A4 (Homo sapiens) (P08684 whole entry, looked up): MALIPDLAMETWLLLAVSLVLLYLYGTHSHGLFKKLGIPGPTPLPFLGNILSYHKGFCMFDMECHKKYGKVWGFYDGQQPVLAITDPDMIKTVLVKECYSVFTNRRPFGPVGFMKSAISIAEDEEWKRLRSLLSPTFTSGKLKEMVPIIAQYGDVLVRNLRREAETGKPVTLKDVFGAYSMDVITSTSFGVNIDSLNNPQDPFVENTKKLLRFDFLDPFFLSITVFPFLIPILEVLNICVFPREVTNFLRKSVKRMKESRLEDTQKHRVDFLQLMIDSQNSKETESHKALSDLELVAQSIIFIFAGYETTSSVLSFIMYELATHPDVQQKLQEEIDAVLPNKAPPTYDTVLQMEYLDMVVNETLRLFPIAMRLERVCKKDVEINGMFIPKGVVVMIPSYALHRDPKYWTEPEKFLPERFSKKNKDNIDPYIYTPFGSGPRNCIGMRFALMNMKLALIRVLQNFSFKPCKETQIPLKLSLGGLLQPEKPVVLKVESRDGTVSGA

Assay [11] shares this target. Kind of assay: qHTS Assay for Activators of Cytochrome P450 3A4 (AID 885). Note: nearly all actives have a fitted effect of over 65% in size. To be noted: recombinant CYP3A4, Luciferin-PPXE luminescence, 60 min; series mostly up to 57.1 µM. The method, boiled down: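 CYP3A4 activity: Luciferin-PPXE O-dealkylation, 25uM substrate, 200mM KPO4, RT throughout. Read-out is luciferase luminescence; higher values reflect activation.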
In assay [12] the target is Cytochrome P450 2C19 (Homo sapiens) (UniProt P33261). Kind of assay: qHTS Assay for Inhibitors and Substrates of Cytochrome P450 2C19 (AID 899). Note: potency is the fitted concentration of half-maximal effect; nearly all actives have a fitted effect of over 60% in size. The following applies: recombinant CYP2C19, luciferin-H EGE luminescence; series mostly up to 57.1 µM. Summed up:
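NADPH-dependent conversion of Luciferin-H EGE (10uM, at KM) by 5nM enzyme in 50mM KPO4, 60 min at 37C following 10 min compound preincubation. Stopped with luciferin detection buffer; luminescence read after 20 min.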

The nature of assay [13]: qHTS Assay for Lipid Storage Modulators (AID 1519; calls by dose curve). To be noted: Drosophila S3 cells, BODIPY lipid droplet/cell ratio, laser cytometry, cells loaded with oleic acid; for activity change, negative = inhibition: at 57.5 µM (top of the series). Summed up: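 Cells seeded at 5,000 per well were treated with compounds over a concentration series and loaded with oleic acid (400 uM, as added). Lipid droplet fluorescence (488 nm excitation, 500-530 nm channel) was read by laser-scanning cytometry and normalized to 20 uM Triacsin C.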

In assay [14] the target is Dual specificity protein kinase CLK4 (Homo sapiens) (UniProt Q9HAZ1). Kind of assay: qHTS Assay for Inhibitors of CDC-like Kinase 4 (ADP-FP Assay) (AID 1795).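 Note: recombinant human CLK4 phosphorylating RS repeat peptide at 1 µM ATP; % is set by controls: 0 for no effect and ±100 for the full control effect; nearly all actives have a fitted effect of over 60% in size.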 The following applies: Transcreener ADP fluorescence polarization; series mostly up to 50 µM. The method, boiled down:
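Kinase activity was followed as ADP output, converted from fluorescence polarization with a calibration curve. Reactions ran one hour at low ATP (1 uM) with RS peptide substrate.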

Assay [15] has as its target Ubiquitin carboxyl-terminal hydrolase 1 (Homo sapiens) (UniProt O94782). Kind of assay: Inhibitors of USP1/UAF1: Pilot qHTS (AID 504865).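 Note: rhodamine fluorescence freed from ubiquitin-rhodamine substrate followed over time; top concentration of the series differs between compounds; % is set by controls: 0 for no effect and ±100 for the full control effect; nearly all actives have a fitted effect of over 35% in size.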 The following applies: purified USP1/UAF1, Ub-rhodamine cleavage fluorescence; series mostly up to 54.9 µM. The method, boiled down: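 Enzyme-free wells gave the negative control, while test wells held 1nM USP1/UAF1 preincubated with compound for 15 min at room temperature. Ub-Rho at 150nM final started the reaction, and fluorescence at 480/540 nm was recorded kinetically.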

Assay [16] can be described thus: Primary qHTS for small molecule stabilizers of the endoplasmic reticulum resident proteome: Secreted ER Calcium Modulated Protein (SERCaMP) assay (AID 1508630). Note: % is set by controls: 0 for no effect and ±100 for the full control effect. To be noted: SH-SY5Y GLuc-SERCaMP (Gaussia luciferase released on ER calcium loss) secretion, thapsigargin, luminescence; series mostly up to 38.4 µM. Summed up:
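The SH-SY5Y reporter protocol was run at 3 concentrations up to 38.3 uM (primary) or 11 concentrations (follow-up): 16 h compound, 100 nM thapsigargin for 4 h, then extracellular luciferase luminescence.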

A short description of assay [17]: Confirmation and Secondary Assay for Modulators of Hemoglobin Beta Chain Splicing at IVS2 654 locus (AID 910).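 Note: per-well total GFP intensity by laser scanning cytometry after 2-day treatment; % of control where 0% means no effect.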 The following applies: HeLa EGFP-654 splicing reporter, GFP fluorescence, 48 h; series mostly up to 38.3 µM. The method, boiled down:
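HeLa cells stably carrying EGFP interrupted by mutant beta-globin IVS2-654 intron (CMV-driven) were treated with compound for 2 days at 37C; corrected splicing was scored as total peak GFP intensity per well (488 nm excitation, 500-520 nm emission).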

The nature of assay [18]: Confirmation and Secondary Assay for Modulators of Hemoglobin Beta Chain Splicing at IVS2 705 locus (AID 930).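 Note: HeLa cells stably expressing the EGFP-705 splicing reporter; GFP fluorescence per well restored by corrected splicing of the IVS2-705 intron in EGFP; % of control where 0% means no effect.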 To be noted: HeLa EGFP-705 splicing reporter, GFP fluorescence, 48 h; series mostly up to 38.3 µM. The method, boiled down:
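Assay measures total GFP intensity per well in HeLa EGFP-705 cells after 2 days with compound; mis-splicing normally truncates EGFP, so fluorescence indicates corrected splicing.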

Assay [19] in a line: qHTS Assay for Identification of Small Molecule Agonists for Hypoxia Response Element Signaling Pathway (AID 914; active = well fitted activation curve with a large enough effect in the signal ratio, with a control signal flat, not every such curve was filed as active; the % refers to the signal ratio; note: potency is the fitted concentration of half-maximal effect). To be noted: ME-180 (cervical carcinoma) HRE-bla reporter, beta-lactamase ratio, CoCl2, 17 h; activation: stronger effect = higher value. Summed up: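 Compounds in a titration series were added to ME-180 reporter cells alongside an EC50 level of CoCl2. After 17 hours, beta-lactamase activity was read as the 460nm/530nm emission ratio of CCF4, giving AC50 values.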

The mark [20] stands for this setting: measured here: cell count channel max response.
The mark [21] stands for this setting: measured here: lipid channel max response.

Chain of Dual specificity protein kinase CLK4 (Homo sapiens) (Q9HAZ1 whole entry, looked up): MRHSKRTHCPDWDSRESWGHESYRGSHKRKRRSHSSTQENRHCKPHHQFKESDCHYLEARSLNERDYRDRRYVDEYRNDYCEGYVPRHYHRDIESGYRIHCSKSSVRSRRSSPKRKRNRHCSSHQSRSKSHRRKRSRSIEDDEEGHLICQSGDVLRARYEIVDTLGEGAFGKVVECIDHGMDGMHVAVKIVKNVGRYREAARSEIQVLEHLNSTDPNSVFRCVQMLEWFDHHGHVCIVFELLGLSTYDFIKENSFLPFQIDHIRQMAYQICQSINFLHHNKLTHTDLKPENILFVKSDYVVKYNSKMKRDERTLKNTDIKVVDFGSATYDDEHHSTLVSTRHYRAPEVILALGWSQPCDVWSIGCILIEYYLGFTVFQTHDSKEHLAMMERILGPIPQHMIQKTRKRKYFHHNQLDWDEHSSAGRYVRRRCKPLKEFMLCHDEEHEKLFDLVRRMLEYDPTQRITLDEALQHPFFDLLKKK
Chain of Ubiquitin carboxyl-terminal hydrolase 1 (Homo sapiens) (O94782 whole entry, looked up): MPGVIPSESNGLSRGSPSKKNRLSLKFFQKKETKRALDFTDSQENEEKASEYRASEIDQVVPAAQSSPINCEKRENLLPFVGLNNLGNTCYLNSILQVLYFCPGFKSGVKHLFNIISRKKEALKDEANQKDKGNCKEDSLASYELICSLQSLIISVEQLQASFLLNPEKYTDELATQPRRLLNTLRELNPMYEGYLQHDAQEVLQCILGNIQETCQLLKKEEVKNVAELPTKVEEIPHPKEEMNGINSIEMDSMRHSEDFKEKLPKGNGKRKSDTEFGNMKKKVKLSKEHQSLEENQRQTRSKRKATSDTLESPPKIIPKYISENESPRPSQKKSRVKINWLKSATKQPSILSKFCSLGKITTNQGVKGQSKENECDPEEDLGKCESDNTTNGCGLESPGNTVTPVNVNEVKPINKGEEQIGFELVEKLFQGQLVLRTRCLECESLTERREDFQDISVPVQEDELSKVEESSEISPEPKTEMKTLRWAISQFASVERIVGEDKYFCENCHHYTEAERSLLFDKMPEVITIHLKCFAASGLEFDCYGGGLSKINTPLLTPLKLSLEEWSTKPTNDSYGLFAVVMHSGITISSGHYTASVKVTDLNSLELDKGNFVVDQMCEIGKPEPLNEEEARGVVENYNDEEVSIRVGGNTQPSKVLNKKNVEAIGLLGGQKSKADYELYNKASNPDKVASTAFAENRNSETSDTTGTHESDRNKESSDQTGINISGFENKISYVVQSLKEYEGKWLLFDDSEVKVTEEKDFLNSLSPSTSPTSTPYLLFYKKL
Chain of Cytochrome P450 2C19 (Homo sapiens) (P33261 whole entry, looked up): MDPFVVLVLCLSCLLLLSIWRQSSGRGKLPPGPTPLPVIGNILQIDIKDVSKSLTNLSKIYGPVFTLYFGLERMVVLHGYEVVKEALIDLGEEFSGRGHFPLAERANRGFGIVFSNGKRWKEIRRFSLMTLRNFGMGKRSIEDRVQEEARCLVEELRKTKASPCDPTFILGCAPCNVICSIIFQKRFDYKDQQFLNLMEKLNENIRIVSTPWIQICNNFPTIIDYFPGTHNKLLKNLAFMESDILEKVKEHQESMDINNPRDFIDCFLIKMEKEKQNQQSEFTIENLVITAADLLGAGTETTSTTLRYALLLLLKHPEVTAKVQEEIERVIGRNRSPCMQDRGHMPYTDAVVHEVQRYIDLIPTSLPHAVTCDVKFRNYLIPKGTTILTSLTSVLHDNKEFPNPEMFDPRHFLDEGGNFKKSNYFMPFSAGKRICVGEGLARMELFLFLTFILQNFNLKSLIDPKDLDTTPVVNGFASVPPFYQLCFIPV
Chain of Cytochrome P450 1A2 (Homo sapiens) (P05177 whole entry, looked up): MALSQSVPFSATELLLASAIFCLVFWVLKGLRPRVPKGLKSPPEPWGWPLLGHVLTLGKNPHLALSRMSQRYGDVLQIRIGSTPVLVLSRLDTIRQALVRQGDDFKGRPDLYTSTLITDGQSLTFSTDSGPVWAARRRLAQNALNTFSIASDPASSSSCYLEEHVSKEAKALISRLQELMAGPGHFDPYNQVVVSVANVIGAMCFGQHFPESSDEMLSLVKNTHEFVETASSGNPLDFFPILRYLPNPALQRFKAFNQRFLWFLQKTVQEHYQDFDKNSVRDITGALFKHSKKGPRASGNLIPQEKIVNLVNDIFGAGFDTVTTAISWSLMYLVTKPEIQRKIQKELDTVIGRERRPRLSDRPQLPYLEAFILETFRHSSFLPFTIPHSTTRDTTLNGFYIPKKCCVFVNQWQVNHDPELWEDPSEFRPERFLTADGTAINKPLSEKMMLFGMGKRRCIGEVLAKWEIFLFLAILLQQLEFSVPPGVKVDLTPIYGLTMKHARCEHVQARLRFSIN
Chain of Glucocorticoid receptor (Homo sapiens) (P04150 whole entry, looked up): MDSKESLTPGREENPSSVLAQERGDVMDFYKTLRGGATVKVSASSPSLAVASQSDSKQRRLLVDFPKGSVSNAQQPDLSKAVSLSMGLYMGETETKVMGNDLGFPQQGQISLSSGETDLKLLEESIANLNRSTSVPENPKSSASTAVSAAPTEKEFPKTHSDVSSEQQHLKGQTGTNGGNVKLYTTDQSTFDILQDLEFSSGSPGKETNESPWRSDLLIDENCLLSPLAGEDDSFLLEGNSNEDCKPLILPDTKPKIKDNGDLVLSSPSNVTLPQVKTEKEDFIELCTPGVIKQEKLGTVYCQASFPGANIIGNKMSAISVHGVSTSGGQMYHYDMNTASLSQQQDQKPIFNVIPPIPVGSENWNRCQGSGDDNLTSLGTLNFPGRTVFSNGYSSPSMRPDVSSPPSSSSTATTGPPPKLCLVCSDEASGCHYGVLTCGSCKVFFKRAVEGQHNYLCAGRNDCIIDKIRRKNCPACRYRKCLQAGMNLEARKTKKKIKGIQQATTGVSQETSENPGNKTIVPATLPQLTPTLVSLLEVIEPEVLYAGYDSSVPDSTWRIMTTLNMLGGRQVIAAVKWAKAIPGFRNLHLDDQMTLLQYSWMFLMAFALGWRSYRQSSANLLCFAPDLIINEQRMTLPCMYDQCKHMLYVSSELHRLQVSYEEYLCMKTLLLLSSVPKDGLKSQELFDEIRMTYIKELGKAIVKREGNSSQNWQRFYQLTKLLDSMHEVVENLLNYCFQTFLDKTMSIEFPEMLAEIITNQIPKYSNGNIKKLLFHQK

As to `COc1ccc2[nH]cc(CCNc3ncncc3-c3c(C)noc3C)c2c1`, the Potency in assay [1] was > 11.4 µM (inactive); in assay [3], 12.6 µM (active); in assay [6], > 46 µM (inactive); in [7], > 46 µM (inactive); in [10], 0.794 µM (active); in [12], 3.16 µM (active). The activity change, negative = inhibition is -11.4% (inactive) in [2], -0.0502% (inactive) in assay [4] and 7.61% (inactive) in assay [13]. For the same compound, in assay [5], the activity, negative = inhibition was -10.2% (inactive). Moreover, the compound was classed as inactive in assay [8]. Further, the Potency entry in assay [9], in assay [11], in [14], in assay [15] and in [16] was “inactive” throughout. Also, the max response in assay [13] (setting [20]) amounted to 11.1%; in assay [13] (setting [21]), 18.3%.

In the case of `COc1cccc(-c2cncnc2-n2ccnc2)c1`, the Potency was > 11.4 µM (inactive) in assay [1]; 0.1 µM (active) in [3]; > 46 µM (inactive) in [6]; > 46 µM (inactive) in assay [7]; 0.316 µM (active) in [10]; 0.631 µM (active) in assay [12]. Besides, the activity change, negative = inhibition in assay [2] is 3.37% (inactive); in assay [4] it was -0.356% (inactive); in [13] it was 7.42% (inactive). Besides, in assay [5], the activity, negative = inhibition was -1.78% (inactive). In addition, the outcome in assay [8], in assay [17] and in assay [18] was inactive. Also, the Potency result in assay [9], in assay [11], in assay [15] and in [16] was “inactive” each time. Moreover, the max response in assay [13] (setting [20]) is -2.24%; in assay [13] (setting [21]) it was 4.82%.

Regarding `Cn1c(=O)c(-c2cccs2)nc2cncnc21`, the Potency is > 11.4 µM (inactive) in assay [1]; 1.26 µM (active) in [3]; > 9.22 µM (inactive) in assay [6]; > 46 µM (inactive) in [7]; 7.94 µM (active) in assay [10]. Moreover, the activity change, negative = inhibition was 16% (inactive) in assay [2], 2.85% (inactive) in assay [4] and 2.77% (inactive) in [13]. In addition, the activity, negative = inhibition in assay [5] is -17.1% (inactive). Moreover, the outcome in assay [8] was inactive. Moreover, the Potency entry in [9], in assay [11], in assay [14], in assay [15] and in assay [16] was “inactive” throughout. Also, the max response was 18.7% in [13] (setting [20]) and 19.2% in assay [13] (setting [21]).

As for `CN1CCN(c2ncc3nc(-c4cccs4)c(=O)n(CCC#N)c3n2)CC1`, the Potency in [1] was > 11.4 µM (inactive); in [3], 15.8 µM (active); in assay [6], > 9.22 µM (inactive); in [7], > 46 µM (inactive); in assay [19], 3.16 µM (active). Moreover, the compound was called inactive in assay [8]. Besides, the Potency result in [9], in assay [11], in assay [14], in assay [15] and in assay [16] was “inactive” each time. For the same compound, the activity change, negative = inhibition in [13] is 0.733% (inactive). The max response is 11.3% in assay [13] (setting [20]) and 9.27% in [13] (setting [21]).

Consider `COc1ccc(CNc2cc(-c3ccccc3Cl)ncn2)c(OC)c1`, for which the Potency in assay [1] is > 11.4 µM (inactive); in assay [6], > 46 µM (inactive); in assay [7] it was > 46 µM (inactive); in [10], 6.31 µM (active); in assay [12] it was 2 µM (active). Besides, the activity change, negative = inhibition was -3.31% (inactive) in [2], -0.814% (inactive) in assay [4] and 5.7% (inactive) in [13]. The activity, negative = inhibition in [5] was 7.16% (inactive). For the same compound, in assay [8], the call was inactive. Further, the Potency entry in assay [11], in [14] and in [16] was “inactive” each time. The values for the max response in assay [13] (setting [20]) and in assay [13] (setting [21]) were 19.5% and 25%, respectively.

For `COc1ccc(-c2nc3cnc(Nc4cccc(OC)c4)nc3n(C)c2=O)cc1`, the Potency in [1] is > 11.4 µM (inactive); in [6], > 9.22 µM (inactive); in assay [7] it was > 46 µM (inactive). The activity change, negative = inhibition in assay [2] was -11.9% (inactive); in assay [4] it was -14.3% (inactive); in assay [13], 1.51% (inactive). The activity, negative = inhibition in assay [5] was 0.85% (inactive). The compound was called inactive in [8]. The Potency result in assay [9], in [14], in assay [15] and in assay [16] was “inactive” throughout. Further, the figures for the max response in assay [13] (setting [20]) and in assay [13] (setting [21]) were 2.29% and 2.92%, respectively.
